Bioassay records (PubChem BioAssay)
ALOX12 inhib = blocks human 12-lipoxygenase activity; Potency, µM (titrated, usually from 57.1 µM), for the others: at the top dose activity change, negative = inhibition, usual class: inhibitors; P18054; purified 12-hLO, xylenol orange hydroperoxide absorbance; 150,000 tested, 0.12% active; note: potency is the fitted concentration of half-maximal effect; % is set by controls: 0 for no effect and ±100 for the full control effect; nearly all actives have a fitted effect of over 55% in size
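Purified human 12hLO (150 nM final) was preincubated with compounds for 15 min at room temperature in 25 mM Hepes pH 7.0, 0.01% Triton X-100, then reacted with 40 uM arachidonic acid for 30 min. Hydroperoxide was detected with ferrous iron/xylenol orange.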
HTT cytoprotect = Huntington cell model cytoprotection by ATP luminescence; Potency, µM (series often up to 56.4 µM), inactives show cytoprotection (ATP increase), actives largely listed as activators; PC12 HTT-Q103 induced, cytoprotection, ATP luminescence, 40 h; 230,000 tested, 0.14% active; AID 1471; note: potency is the fitted concentration of half-maximal effect; % of control where 0% means no effect; nearly all actives have a fitted effect of over 45% in size
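Rat PC12, Q103 Htt exon1-GFP fusion, ecdysone promoter; tebufenozide inducer 100 nM final; compound titration; qHTS, 1500 cells/well; ATPlite luminescent read.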
NPSR antag = neuropeptide S receptor (human) antagonism, cAMP. CHO-NPSR cells, cAMP TR-FRET, antagonist mode. Potency, µM (series often up to 38.3 µM), without a hit: top-dose activity change, negative = inhibition, usual class: inhibitors. Q6W5P4. 220,000 tested, 1% active; note: potency is the fitted concentration of half-maximal effect; % is set by controls: 0 for no effect and ±100 for the full control effect; nearly all actives have a fitted effect of over 50% in size
Target sequence (Q6W5P4 whole entry, looked up): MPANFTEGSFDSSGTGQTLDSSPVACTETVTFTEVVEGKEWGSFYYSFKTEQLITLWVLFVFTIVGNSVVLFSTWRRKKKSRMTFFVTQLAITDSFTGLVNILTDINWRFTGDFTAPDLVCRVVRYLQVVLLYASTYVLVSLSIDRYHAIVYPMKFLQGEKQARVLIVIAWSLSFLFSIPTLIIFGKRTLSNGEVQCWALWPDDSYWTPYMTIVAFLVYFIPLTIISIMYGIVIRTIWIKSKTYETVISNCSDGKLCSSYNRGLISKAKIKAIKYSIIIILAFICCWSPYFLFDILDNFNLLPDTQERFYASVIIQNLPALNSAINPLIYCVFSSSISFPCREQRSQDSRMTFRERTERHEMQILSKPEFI
PNC assembly inh = perinucleolar compartment assembly inhibition | PC3M PTB-GFP, PNC prevalence imaging, 16 h; hits give low values | activity change (PNC), negative = inhibition, % at 10 µM | 140,000 tested, 3.1% active | AID 2417;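 active = readout at or below -70, meaning at least 70% loss of cells showing the perinucleolar compartment, a nuclear body marking cancer cells; inconclusive = readout between -30 and a set limit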;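 note: plate controls were DMSO wells for no effect and camptothecin positive control wells for full effect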
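PC3M cells stably expressing PTB-GFP, 750–1000 cells/well, treated 16 h at 37 °C with compound (23 nl of library stock), in duplicate. After paraformaldehyde fixation and Hoechst stain, imaged at 20x; PNC prevalence scored by image analysis.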
IMPase inh = IMPase inhibition in cells; AID 901; 120,000 tested, under 10 active; CHO-M1 cells, IP1 accumulation, HTRF TR-FRET ratio; inhibition (IP1 accumulation), % at 46.1 µM; active = well fitted curve in the direction sought with a large enough effect in the signal ratio, not every such curve was filed as active; inconclusive = small, poorly fitted or top-dose-only effect, or a change in a side signal; inactive = no such curve, though single readings can be large or run the other way; the % refers to the signal ratio;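 note: cells stimulated with carbachol in lithium chloride buffer; plate controls were DMSO basal wells for no effect and reference inhibitor wells for full effect; higher means more IMPase inhibition seen as more IP1 and lower FRET ratio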
Target sequence (P97697 whole entry, looked up): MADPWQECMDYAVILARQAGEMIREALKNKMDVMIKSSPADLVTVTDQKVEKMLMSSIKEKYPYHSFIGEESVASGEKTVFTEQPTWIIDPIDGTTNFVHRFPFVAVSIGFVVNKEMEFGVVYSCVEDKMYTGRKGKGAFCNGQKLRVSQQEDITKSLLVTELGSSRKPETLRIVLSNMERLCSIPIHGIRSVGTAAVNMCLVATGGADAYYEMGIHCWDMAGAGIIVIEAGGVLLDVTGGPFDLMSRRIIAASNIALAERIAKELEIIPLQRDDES
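Seeded CHO-M1 cells were dosed with compound at up to 46 uM, stimulated with carbachol for 30 min, then lysed in IP-One detection reagents. Higher IP1 lowers the TR-FRET signal.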
HTT aggregate = inhibitors of mutant huntingtin aggregate formation in PC12 cells. PC12 HttQ103-GFP aggregates, Acumen cytometry, 40 h. Potency, µM (highest dose often 46.1 µM), inactives show top-dose activity change, negative = inhibition, usual class: inhibitors. 220,000 tested, 1.1% active; note: potency is the fitted concentration of half-maximal effect; % is set by controls: 0 for no effect and ±100 for the full control effect; nearly all actives have a fitted effect of over 60% in size
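Aggregates are detected as GFP objects 1–25 µm with signal 6 STDEV over background in lysates of induced PC12 cells. These carry Huntingtin exon 1 with 103 glutamines fused to GFP under an ecdysone promoter; compounds titrated.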
Active calls of the source: *; ? = inconclusive; . = not tested or not shown; [ ] = dose if it differs, or a comment. A selection: hits, their analogues and other compounds. The true share with any hit is near 3.3%. Unless noted, calls come from the whole dose curve; as a rule, active = well fitted curve in the direction sought with a large enough effect; inconclusive = small, poorly fitted or top-dose-only effect, or another doubt; inactive = no such curve, though single readings can be large; an effect the other way counts as inactive or inconclusive.

SMILES | ALOX12 inhib | HTT cytoprotect | NPSR antag | PNC assembly inh | IMPase inh | HTT aggregate
O=C(O)CCSC1=NCCN1 | 6.8%[11.4 µM] | -4.8%[10 µM] | . | . | . | .
Cc1[nH]n(-c2ccc(Cl)cc2)c(=O)c1C(=O)c1ccccc1 | . | 9.8%[10 µM] | 37.4% | . | . | 4.1%[9.22 µM]
CC1=C2C(=COC(C)C2C)C(=O)C(C(=O)O)=C1O (stereo not drawn) | -10.0% | 3.3% | . | . | . | .
CCOC(=O)c1[nH]c2c(c1C)C(=O)CC(c1ccc(F)cc1)C2 (stereo not drawn) | 1.2% | -56.6% | 8.6%[46.1 µM] | -94.6* | 3.1 | -14.4%
O=C(CCCC1=NS(=O)(=O)c2ccccc2N1)N1CCN(c2ccc(Cl)cc2)CC1 | -1.7% | 17.4% | 1.5% | 52.5 | . | -5.8%
COc1ccc([N+](=O)[O-])cc1NC(=S)NC(C)=O | . | 24.0%[10 µM] | 0.1% | . | . | ?
COc1cccc(Cn2c(=O)c(-c3cccc(C#N)c3)nc3cnc(Nc4ccccc4)nc32)c1 | 0.7% | -303.5% | . | . | . | .
CC(=O)OC[C@@H]1O[C@@H](O/N=C2/C[C@@H](O)[C@@H](O)[C@@H]3[C@@H]4C(=O)N(C[C@@H]5CCCO5)C(=O)[C@H]4CC[C@H]23)[C@H](OC(C)=O)[C@H](OC(C)=O)[C@@H]1OC(C)=O | . | 28.3%[10 µM] | . | . | . | .
Cc1[nH]ccc(=O)c1OCc1ccc(Cl)cc1 | 4.7% | -10.6%[10 µM] | 2.6%[46.1 µM] | -124.4* | ? | -2.2%
CC[N+]1=C(C)C(C)(C)c2cc(C)ccc21 | . | -112.2% | 33.6% | . | . | 2.51µM*
CCOc1ccc(N2C(=O)CC(SC(=NC)Nc3ccc(F)cc3)C2=O)cc1 (stereo not drawn) | 4.1% | 17.2%[10 µM] | -12.6%[46.1 µM] | -100.0* | 2.6 | -6.0%
COc1ccc(S(=O)(=O)N2CCC(C(=O)N3CCOCC3)CC2)cc1 | 0.3% | -3.9%[1.9 µM] | 9.1%[46.1 µM] | -100.0* | 1.9 | -15.2%
COc1ccccc1C(=O)N1CCN(Cc2ccc3c(c2)OCO3)CC1 | 1.4% | 3.5%[10 µM] | 5.3%[46.1 µM] | -15.5 | 6.1 | 2.82µM*
CCOC(=O)C1=C([Si](C)(C)C)c2ccccc2N(S(=O)(=O)C(F)(F)F)C1C(=O)OCC (stereo not drawn) | -7.8%[0.00818 µM] | -68.1% | . | . | . | .
CCOC(=O)CSc1cn2c(n1)CCC2 | -0.2% | -11.8%[0.074 µM] | 7.0%[46.1 µM] | -100.0* | 5.4 | -21.1%
CCOC(=O)c1sc(=NC(=O)c2ccc(C)c(C)c2)n(C)c1C | . | -25.0% | 31.6% | . | . | -12.1%
COc1ccc(CCNc2oc(-c3ccc(C)cc3)nc2C#N)cc1OC | -4.8% | -17.2% | -10.7%[46.1 µM] | -108.4* | 4.0 | 5.9%
CCOc1ccccc1-n1c(SCC(N)=O)nc2ccccc2c1=O | 3.8% | -1.1%[10 µM] | -2.7%[46.1 µM] | -105.9* | 2.5 | 11.8%
CC(=O)NCCNc1ccc([N+](=O)[O-])cn1 | 0.9% | . | 12.0% | 30.4 | . | 10.3%
CC(=O)O[C@]1(C(C)=O)CCC2C3CCC4=CC(=O)CCC4(C)C3(F)C(O)CC21C (stereo partly drawn) | . | -39.1% | . | . | . | 13.7%
COc1cc(OC)c(S(=O)(=O)NC(C)C)cc1C(=O)O | . | 15.4%[10 µM] | ? | . | . | 7.2%[9.22 µM]
COc1ccc(NC(=O)/C(Cl)=C(/Cl)S(=O)Cc2ccc(Cl)cc2)cn1 (stereo not drawn) | . | -155.0% | 7.94µM* | . | . | 4.47µM*
COc1cccc(N=CC2=C(O)CCCC2=O)c1 | . | -33.2% | -30.5% | . | . | -4.9%
Cc1cc(NO)c(C(C)C)cc1N=O | -1.0% | -73.8%[10 µM] | 4.8% | 47.6 | . | 3.16µM*
C[C@H]1Cc2c(-c3ccccc3)nc3c(c2CO1)CN(C(=O)c1ccco1)CC3 | -1.9%[11.4 µM] | -24.6%[10 µM] | . | . | . | .
SMILES | ALOX12 inhib | HTT cytoprotect | NPSR antag | PNC assembly inh | IMPase inh | HTT aggregate
COc1ccc(N=Cc2cc3c(cc2O)OC(N)=C(C#N)C3c2ccccc2)cc1 (stereo not drawn) | -7.0% | 6.8%[1.9 µM] | ? | -21.1 | 3.1 | 7.94µM*
CCN1CCN(c2nc3ccccc3nc2C(C#N)S(=O)(=O)c2ccc(C)cc2)CC1 (stereo not drawn) | 0.3% | 6.5% | -4.2%[46.1 µM] | 9.3 | -6.4 | 9.1%[9.22 µM]
Cc1c(NC(=O)CSCc2ccc(Br)cc2)c(=O)n(-c2ccccc2)n1C | . | -10.2% | 3.6% | . | . | 14.9%
Clc1ccccc1C(c1ccccc1)(c1ccccc1)n1ccnc1 | -7.2% | -54.9% | 5.01µM* | . | 5.4[20.6 µM] | ?
CCOc1ccc(NC(=NCc2ccc3c(c2)OCO3)SC2CC(=O)N(c3ccc(OCC)cc3)C2=O)cc1 (stereo not drawn) | 3.3% | 1.7%[10 µM] | -22.4% | 125.3 | ? | -19.8%
COc1ccc(N2CCN(C(=O)c3cccnc3SCc3cccc(Br)c3)CC2)cc1 | . | -16.9% | -34.5% | . | . | 22.4µM*
